Screens as filed in PubChem.
Most compounds without a hit are left out; they make up all but 3.5% or so of the library.
GPR151 ag = human GPR151 activation. PathHunter beta-arrestin GPR151 cells, luminescence. activation, % at 11.2 µM. actives 1% (n = 650,000). AID 1508602; in the data active = activation above about 4.9%;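 note: 0% = median of compound wells and 100% = cells with positive control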
MITF primary = inhibitors of human MITF. O75030. AlphaScreen MITF homodimerization, bead proximity signal. inhibition, % at 2.6 µM. actives 0.91% (n = 650,000). AID 1259374; in the data active = inhibition above about 50%;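 note: 0% = vehicle wells with protein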
TEAD-YAP block = TEAD-YAP interaction inhibition; actives 1.4% (n = 640,000); HEK-TIYL cells, TEAD-Gal4/YAP UAS-luciferase luminescence; inhibition, % at 9.12 µM; in the data active = inhibition above about 32%;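 note: 0% = median of test compound wells and 100% = reference inhibitor wells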
FBW7 activator = human FBW7 E3 ligase activation, primary screen; AID 1259310; Q969H0; AlphaScreen FBW7–phospho-cyclin E peptide binding, activator screen; actives 0.13% (n = 650,000); normalized activity (activation), % at 26.1 µM; in the data active = normalized activity above about 1.9%;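 note: purified mutant Fbw7 with reduced substrate affinity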
MITF confirm = confirmation of human MITF inhibitors. shares compounds with MITF primary. actives 16% (n = 4,700). AlphaScreen MITF homodimerization, biotin/His-MITF beads. AID 1259372. inhibition, % at 2.6 µM;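 active = inhibition above a cutoff derived from the DMSO control wells, cut at about 28% in these data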;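 note: 0% = MITF dimer wells with DMSO only; inhibitors lower the bead chemiluminescence by keeping MITF from dimerizing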
AS interf DR = counter-screen: compounds optically interfering with AlphaScreen. IC50, µM. AlphaScreen optical interference counterscreen, cell-free. AID 1259373. shares compounds with MITF primary. actives 6% (n = 480); call rule not given here
AlphaScreen intf2 = AlphaScreen optical interference, counter-screen; shares compounds with MITF primary; LysRS AlphaScreen counterscreen, signal interference, triplicate; inhibition, % at 2.6 µM; actives 7.6% (n = 4,700); AID 1259376;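 active = inhibition above a cutoff derived from the DMSO control wells, cut at about 30% in these data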
The depositor's hits bear a star; x = no result shown.

SMILES | GPR151 ag | MITF primary | TEAD-YAP block | FBW7 activator | MITF confirm | AlphaScreen intf2 | others
CN1CCN(C(=O)C2CCCN(S(=O)(=O)c3ccccc3[N+](=O)[O-])C2)CC1 (stereo not given) | 4 | 82* | 2 | 0 | 10 | 15
Cc1cc(C)nc(SCc2nnc(SCC(=O)Nc3nccs3)o2)n1 | 0 | 72* | 4 | 0 | 77* | 31*
CC(C(=O)NC12CC3CC(CC(C3)C1)C2)N(C)CCOc1ccccc1 (stereo not given) | -2 | 51* | 2 | 0 | 5 | 15
O=C(N/N=C/c1ccc([N+](=O)[O-])cc1)C(=O)Nc1cccc(C(F)(F)F)c1 | 0 | 7 | 2 | 0 | x | x
Cc1cccc(NC(=O)c2ccc(NS(=O)(=O)c3ccc4[nH]cc(C(=O)O)c(=O)c4c3)cc2)c1 | 1 | 70* | 5 | 1 | 41* | -5
Cc1cccc(NC(=O)CC2Sc3ccc(C(F)(F)F)cc3NC2=O)c1C (stereo not given) | 0 | 66* | 4 | 0 | 4 | -7
CCC(c1nnc(SCC(=O)N(C)C)o1)N(C)C (stereo not given) | 1 | 81* | 6 | 0 | 7 | 15
Cc1nc2nc[nH]n2c(=O)c1CCC(=O)NC1CCCCCC1 | -1 | -4 | -6 | 0 | x | x
OCC1CCCN1c1nc2ncnc(NCCc3ccc(O)cc3)c2[nH]1 (stereo not given) | 0 | 2 | 2 | 0 | x | x
O=C1NC2(CCN(Cc3ccccc3F)CC2)C(=O)N1Cc1ccc(Cl)cc1 | 0 | -10 | -5 | 0 | x | x
CCc1ccc(C(=O)COC(=O)C(Cc2ccccc2)NC(=O)C23CC4CC(CC(C4)C2)C3)cc1 (stereo not given) | 3 | 12 | 3 | 0 | x | x
CCOC(=O)c1cc2c(=O)n3ccccc3nc2n(CCOC)c1=NC(=O)c1ccccc1Br | -1 | 7 | 4 | 0 | x | x
COc1ccc(OC)c(CN2CCN(C3CCCC3)CC2)c1 | -1 | 70* | 5 | 0 | 4 | 7
COc1ccc(C(=O)N2CCN(Cc3cccc4ccccc34)CC2)cc1 | 3 | 59* | 7 | 0 | 6 | -4
C#CCOc1ccc2c(c1)c(C(=O)OCC)c(C)n2C | 2 | -1 | 10 | 0 | x | x
Cn1c(CN2CCN(C(=O)c3cc(=O)c4ccccc4o3)CC2)nc2ccccc21 | 0 | 86* | 9 | 0 | 2 | 14
O=C(CCc1n[nH]c(=O)[nH]c1=O)NCc1ccccc1 | -1 | 6 | -3 | 0 | x | x
O=C(CSC1CC(=O)N(c2cccc(Br)c2)C1=O)Nc1ccc(Br)cc1 (stereo not given) | 1 | -3 | 5 | 0 | x | x
COc1ccc(CN2CCN(CCCc3ccccc3)CC2)cc1OC | 1 | 59* | 6 | 0 | 12 | 15
CCOc1ccccc1NC(=O)c1sc2nc3cc4c(cc3cc2c1N)OCCO4 | 0 | 23 | -4 | 0 | x | x
COc1cc(CN2CCC(C(=O)N3CCN(Cc4ccccc4)CC3)CC2)ccc1O | 0 | 60* | 2 | 0 | -1 | 0
O=C(NCC1CCCN(Cc2ccc(OCc3ccccc3)cc2)C1)c1cccnc1 (stereo not given) | -1 | 51* | 9 | 0 | 0 | 14
CCN1CCN(CCCCOc2ccc(C#N)cc2)CC1 | -1 | 66* | 5 | 0 | 4 | 13
N#CC1=C(SCC(=O)Nc2ccc([N+](=O)[O-])cc2)NC(=O)CC1c1ccco1 (stereo not given) | 0 | -5 | -5 | 0 | x | x
Cc1[nH]c(=O)[nH]c1C(=O)CCCCC(=O)O | 1 | 121* | 8 | 0 | 113* | 95*
SMILES | GPR151 ag | MITF primary | TEAD-YAP block | FBW7 activator | MITF confirm | AlphaScreen intf2 | others
CCCCNCCOCCOc1ccc(Cl)cc1 | 2 | 80* | -3 | 0 | -8 | -4
CCCN1CCN(C(=O)C2CCCN(c3nc4ccc(OCC)cc4s3)C2)CC1 (stereo not given) | 0 | 62* | -3 | 0 | 15 | 11
CC1CCCCC1NC(=O)Cn1c2ccccc2n2c(=O)n(CC(=O)N(C)C)nc12 (stereo not given) | 1 | 4 | -1 | 0 | x | x
CCOC(=O)c1c(-c2ccc(C)cc2)csc1NC(=O)CCN1CCN(CC)CC1 | 0 | 53* | -4 | 0 | 4 | 3
C/C(=C\C(=O)c1ccc(F)cc1)Nc1ccc2c(c1)OCO2 | 0 | 19 | -19 | 0 | x | x
Cn1c(CNC(=O)/C=C/c2cccc(F)c2)nnc1SCc1ccccn1 | 0 | -28 | 6 | 0 | x | x
COc1cc(C(=O)N2CCN(C3CCC(c4ccccc4)CC3)CC2)cc(OC)c1OC (stereo not given) | -2 | 51* | 0 | 0 | 13 | 17
CCOC(=O)C1CCN(C(=O)C2CCN(Cc3ccc(OCC)cc3)CC2)CC1 | 0 | 53* | 14 | 0 | 11 | 11
CCCS(=O)(=O)N1CCN(Cc2ccc(OC)c(OC)c2OC)CC1 | 0 | 52* | -1 | 0 | 7 | 7
Clc1cccc(CN2CCN(Cc3ccco3)CC2)c1 | 2 | 72* | -7 | 0 | 5 | 8
Nc1c(S(=O)(=O)O)cc(S(=O)(=O)O)c2cccc(O)c12 | 0 | 46 | 9 | -1 | x | x
CCCCC(=O)N1c2ccccc2NC2=C(C(=O)CCC2)C1c1ccc(O)c(OC)c1 (stereo not given) | 2 | 1 | -2 | 0 | x | x
N#CCOC(=O)c1ccccc1OCc1ccccc1Cl | 3 | -1 | 2 | 0 | x | x
CCOC(=O)C(NS(=O)(=O)c1ccc([N+](=O)[O-])cc1)C(C)CC (stereo not given) | -2 | 9 | -2 | 0 | x | x
Clc1cc(Br)ccc1OCCCCN1CCNCC1 | 0 | 56* | 14 | 0 | -13 | 3
Clc1ccc(OCCCn2cncn2)cc1Cl | 2 | 63* | 6 | 0 | 14 | 7
O=C1C(=O)N(c2ccc(Br)cn2)C(c2ccccc2)/C1=C(\O)c1ccc(Cl)cc1 (stereo not given) | -2 | 10 | -12 | 0 | x | x
Cc1nc2sccn2c1-c1csc(Nc2ccccc2)n1 | -1 | -2 | -63 | 0 | x | x
CC(C)n1cnc2c(NCc3ccccc3)nc(Nc3ccc(-n4ccnc4)cc3)nc21 | 3 | 14 | -6 | 0 | x | x
Cc1ccsc1CN1CCN(Cc2ccc3c(c2)OCO3)CC1 | 0 | 56* | 0 | 0 | 2 | 5
Fc1ccccc1-c1cnc2ccc(NCc3cccs3)nn12 | 0 | 53* | 8 | 0 | 19 | 11
Cc1cc(NC(=O)COC(=O)CCCCC(=O)c2[nH]c(=O)[nH]c2C)no1 | 1 | 116* | 9 | -2 | 112* | 93*
CCOC(=O)c1cnc2c(OC)cccc2c1NC(C)CC (stereo not given) | 1 | -4 | 22 | 0 | x | x
COCCCNCCCOc1ccc(C(C)C)c(C)c1 | -2 | 59* | -5 | 0 | 2 | 18
Cc1ccc(-c2ncn(-c3ccc(Nc4nccc(-c5cc(N6CCOCC6)cc(S(C)(=O)=O)c5)n4)cc3)n2)cn1 | 0 | -16 | 15 | 0 | x | x
COCCNc1ccnc2c(-c3cccc(N(C)C)c3)cnn12 | 0 | 10 | -23 | 0 | x | x
